Test [1] is described as follows: P. berghei load reduction in hepatocytes – cell-based, HepG2, luciferase luminescence, HepG2 viability, primary screen (AID 624349; in the data active = parasite load remaining mostly below about 12%, no sharp cut-off; inactive = mostly above about 10%;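 note: 100% = mean of DMSO negative control wells on the same plate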). The settings on record: P. berghei liver stage in HepG2, luciferase luminescence, concentration not given here; parasite load remaining: stronger effect = lower value; viability: measured here: HepG2 viability without parasites.
Test [2] in a line: Wnt pathway potentiators raising nuclear beta-catenin – imaging, WNT3A-conditioned medium, mouse C2C12, NPC library, primary screen (AID 1117326; in the data active = nuclear beta-catenin stimulation mostly above about 4.2%, no sharp cut-off; inactive = mostly below about 10%). As to conditions: stronger effect = higher value.
A short description of test [3]: stimulators of insulin release from INS-1E, primary screen, cell-based, 5 mM glucose, NPC library (AID 1117329;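 active = compound raises insulin release from rat beta cells at 5 mM glucose, no numeric limit stated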). As to conditions: rat INS-1E insulin secretion, at 10 µM, stronger effect = higher value.
Test [4] is described as follows: growth inhibition of GSK3B-pretreated HCT116 cells – cell-based, CellTiter-Glo, 0.2 to 20 µM (AID 1117336;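 active = compounds lowering colon cancer cell viability after pretreatment blocking the GSK3B kinase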). As to conditions: HCT116 viability after GSK3B inhibitor, at 20 µM, stronger effect = higher value.
A short description of test [5]: inhibition of endothelial tube formation, primary screen, imaging, VEGF stimulated, CD31 staining, tube area, NPC library (AID 1117340;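 active = compound that reduces growth-factor-driven endothelial tube area in a mixed cell culture, no cutoff stated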). As to conditions: VEGF-stimulated ADSC/ECFC co-culture, at 10 µM, stronger effect = higher value.
A short description of test [6]: GLP1 release stimulators, primary, NCI-H716, NPC library (AID 1117341;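 active = compound raises GLP1 secretion from the human gut endocrine cells, with no numeric limit stated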). As to conditions: NCI-H716 cells, at 10 µM, stronger effect = higher value.
The nature of test [7]: HCT116 colon cancer cell growth inhibition, primary screen, CellTiter-Glo luminescence, NPC library (AID 1117342;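 active = compounds that lower survival of HCT116 colon cancer cells in the luminescence readout, no numeric limit stated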). As to conditions: at 20 µM (top of the series). In general terms: In ATP-based viability assays light output follows the ATP content of the culture.
Test [8] in a line: reduced SW480 viability measured with CellTiter-Glo, NPC library, primary (AID 1117343;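 active = compounds that lower viability of the colon cancer cells in the luminescence readout, with no numeric limit stated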). The settings on record: CellTiter-Glo luminescence; at 20 µM (top of the series).
The nature of test [9]: NPC library primary testing for decreased DLD-1 cell viability via CellTiter-Glo (AID 1117346;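 active = compounds that lower survival of DLD-1 colon cancer cells in the luminescence readout, no cutoff given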). As to conditions: DLD-1 viability, CellTiter-Glo luminescence; at 20 µM (top of the series).
Test [10] in a line: EMT-state selective cytotoxicity in co-culture – imaging, PC-3E GFP, TEM4-18 mCherry, primary screen (AID 1345086;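 active = compounds killing one labelled cell type while sparing the other, by normalised counts and ratio limits, not self-fluorescent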;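 for all read-outs here: cells exposed to compound for 72 h before imaging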;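 for red/green cell ratio (normalised): normalised mesenchymal count divided by normalised epithelial count so high means epithelial killing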). The settings on record: PC-3E GFP / TEM4-18 mCherry co-culture, imaging cell counts, at 1 µM; for red/green cell ratio (normalised): actives lie on both sides.
Test [11] has as its system Aerobactin synthetase IucA (Klebsiella pneumoniae hvKP1). Put plainly: IucA enzyme inhibition, primary screen, biochemical, Spectrum library (AID 1346200; call rule not given here;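 note: 100% = wells without compound and 0% = wells lacking enzyme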). The settings on record: malachite green pyrophosphate, A620, at 8 µM, stronger effect = lower value.
Test [12] in a line: viability loss with induced miR-34 in A549 – imaging, A549 dox-inducible miR-34, nuclei and caspase counts, primary screen (AID 1347080;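 active = compounds whose cell count with miR-34 switched on is under 0.7 times the count with it off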). The settings on record: A549 miR-34 inducible, Hoechst nuclei count, 48 h.
Test [13] in a line: MELAS cybrid and Rieske KO viability enhancers – cell-based, MELAS cybrids, Rieske KO mouse fibroblasts, CellTiter-Glo, primary screen (AID 1508586).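 Note: z relative to plate mean and SD of compound and empty wells.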 The settings on record: low glucose.
In test [14] the target is NAD(+) hydrolase SARM1 (Homo sapiens) (UniProt Q6SZW1). Description: blocking NAD cleavage by SARM1 SAM-TIR – cell lysate, NAD-Glo luminescence (AID 1508614;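 active = compound whose remaining NAD level is above about 45 nM, limit read from the data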;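 note: higher remaining NAD means stronger inhibition of SARM1 NADase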). As to conditions: SAM-TIR HEK293T lysate NADase, at 1 µM, stronger effect = higher value.
The target in test [15] is Mitogen-activated protein kinase 7 (Homo sapiens) (UniProt Q13164). Put plainly: Gal4-ERK5 driven luciferase induction – cell-based, HTS, primary screen (AID 1508626;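 active = luciferase signal above three times the same-plate solvent-only control wells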;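 note: luciferase driven by Gal4-ERK5 fusion binding five Gal4 sites before minimal TATA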). The settings on record: HeLa Gal4-ERK5 transactivation, 18 h, at 5 µM, stronger effect = higher value.
A short description of test [16]: galactose survival enhancers in mitochondrial complex I cybrids – cell-based, galactose medium, ATP luminescence, primary screen (AID 1645843;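 active = z-score of at least 1.8 in each of two replicates, scored against plate mean and spread of sample wells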;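 note: positive z means more ATP and so rescue of galactose-driven cybrid death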). The settings on record: complex I mutant cybrid cells, 72 h, stronger effect = higher value.
[17] abbreviates: measured here: epithelial PC-3E GFP cell survival.
Setting [18] is: measured here: mesenchymal TEM4-18 mCherry cell survival.
[19] abbreviates: measured here: relative caspase fold change +Dox/-Dox.
The mark [20] stands for this setting: measured here: total cells with miR-34 induction, stronger effect = lower value.
Where [21] appears, read: measured here: total cells without miR-34 induction.
Setting [22] is: MELAS cybrid survival, CellTiter-Glo 48 h, stronger effect = higher value.
Setting [23] is: Rieske KO mouse fibroblast survival, CellTiter-Glo 72 h.

Values joined by “and” are separate entries in the source; they are usually repeats but may differ in a detail not shown here. Equal values may be shown once. Active and inactive are the calls of the source.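 Rule for the calls, unless noted: active = mean z-score across replicates of 1.96 or higher in either the MELAS or the Rieske mutant cell line; inactive = the rest.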

Mitogen-activated protein kinase 7 (Homo sapiens), sequence (Q13164 whole entry, looked up, the tested form may be a part): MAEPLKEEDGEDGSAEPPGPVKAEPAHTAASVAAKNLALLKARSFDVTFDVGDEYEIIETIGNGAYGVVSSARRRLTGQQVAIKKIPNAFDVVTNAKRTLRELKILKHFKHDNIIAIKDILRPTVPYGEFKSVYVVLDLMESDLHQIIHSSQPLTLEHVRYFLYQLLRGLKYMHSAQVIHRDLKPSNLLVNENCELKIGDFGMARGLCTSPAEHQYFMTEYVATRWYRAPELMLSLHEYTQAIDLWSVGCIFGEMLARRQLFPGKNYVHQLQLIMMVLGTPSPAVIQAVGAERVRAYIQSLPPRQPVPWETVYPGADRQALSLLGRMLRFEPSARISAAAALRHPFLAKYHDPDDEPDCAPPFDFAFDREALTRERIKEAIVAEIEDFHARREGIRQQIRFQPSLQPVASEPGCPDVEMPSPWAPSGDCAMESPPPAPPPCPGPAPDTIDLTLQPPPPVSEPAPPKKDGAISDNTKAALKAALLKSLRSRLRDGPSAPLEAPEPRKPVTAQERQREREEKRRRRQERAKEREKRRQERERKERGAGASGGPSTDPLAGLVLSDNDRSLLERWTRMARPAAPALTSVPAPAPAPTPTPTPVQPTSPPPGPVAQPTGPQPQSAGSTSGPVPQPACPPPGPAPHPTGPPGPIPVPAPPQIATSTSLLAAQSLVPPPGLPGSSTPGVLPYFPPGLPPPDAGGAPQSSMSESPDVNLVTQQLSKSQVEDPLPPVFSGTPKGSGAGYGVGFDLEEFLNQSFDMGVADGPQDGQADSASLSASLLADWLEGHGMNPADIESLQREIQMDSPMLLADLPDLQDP
NAD(+) hydrolase SARM1 (Homo sapiens), sequence (Q6SZW1 whole entry, looked up, the tested form may be a part): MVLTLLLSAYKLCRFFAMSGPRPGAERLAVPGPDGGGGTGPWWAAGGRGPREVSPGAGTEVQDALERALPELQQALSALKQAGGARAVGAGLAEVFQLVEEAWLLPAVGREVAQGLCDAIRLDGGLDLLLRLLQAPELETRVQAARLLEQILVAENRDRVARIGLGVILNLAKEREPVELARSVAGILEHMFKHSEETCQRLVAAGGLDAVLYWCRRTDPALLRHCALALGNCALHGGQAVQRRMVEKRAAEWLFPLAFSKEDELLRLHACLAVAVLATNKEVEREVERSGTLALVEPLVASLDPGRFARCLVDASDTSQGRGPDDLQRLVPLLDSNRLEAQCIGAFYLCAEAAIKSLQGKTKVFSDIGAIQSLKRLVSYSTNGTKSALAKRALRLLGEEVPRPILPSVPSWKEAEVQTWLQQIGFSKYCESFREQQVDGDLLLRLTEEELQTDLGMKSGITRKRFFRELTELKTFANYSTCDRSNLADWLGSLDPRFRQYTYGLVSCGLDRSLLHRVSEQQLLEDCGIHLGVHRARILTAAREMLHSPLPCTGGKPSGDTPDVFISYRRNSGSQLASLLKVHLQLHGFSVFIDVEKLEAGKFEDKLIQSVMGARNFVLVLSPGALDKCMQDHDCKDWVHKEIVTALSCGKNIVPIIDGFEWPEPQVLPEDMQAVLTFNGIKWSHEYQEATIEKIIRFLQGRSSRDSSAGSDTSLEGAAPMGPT

Take `CCC(COC(=O)c1cc(OC)c(OC)c(OC)c1)(c1ccccc1)N(C)C` (stereo not given): the parasite load remaining in [1] was 36% (inactive). In addition, the viability in [1] came out at 62.6%. For the same compound, the nuclear beta-catenin stimulation in test [2] (at 10 µM) was 5.9% (inactive); in test [2] (stimulation, at 2 µM), 1.2%. Besides, the insulin secretion stimulation in test [3] is 2.2% (inactive). Besides, the viability decrease in [4] is 49% (inactive). Further, in test [5], the tube area decrease was 19.3% (inactive). Moreover, in test [6], the GLP1 secretion stimulation is 5.8% (inactive). In addition, in test [7], the inhibition of viability is 64.3% (active). For the same compound, the figures for the viability decrease (inhibition) in test [8] and in [9] were 22.7% (inactive) and 20.6% (inactive), respectively. For the same compound, the red/green cell ratio (normalised) in test [10] is 1 (inactive). Moreover, the normalised cell number in test [10] (setting [17]) and in test [10] (setting [18]) was 1.04 each time. Further, the activity remaining in test [11] was 102% (inactive). In addition, the fold change was 0.96 (inactive) and 0.993 (inactive) in [12] (stronger effect = lower value); 0.946 and 0.715 in test [12] (setting [19]). The cell count is 9130 and 7380 in test [12] (setting [20]); 9520 and 7430 in [12] (setting [21]). For the same compound, the z-score is -0.0948 (inactive) and -0.436 (inactive) in test [13] (setting [22]); -0.0807 and -0.229 in [13] (setting [23]); -1.25 (inactive) in test [16]. The remaining NAD in test [14] is 10 nM (inactive). In test [15], the luciferase signal was 28 AU (inactive).

For `c1ccc2c(c1)Nc1ccccc1S2`, the parasite load remaining in [1] was 39.8% (inactive). Further, the viability in test [1] is 65.3%. The nuclear beta-catenin stimulation in test [2] (at 10 µM) is -1.5% (inactive); in test [2] (stimulation, at 2 µM) it was -0.5%. For the same compound, the insulin secretion stimulation in test [3] was 1% (inactive). In addition, in [4], the viability decrease was 77.7% (active). The tube area decrease in test [5] was -18.6% (inactive). In test [6], the GLP1 secretion stimulation was -2.4% (inactive). Also, the inhibition of viability in test [7] was 48.1% (inactive). In addition, the viability decrease (inhibition) in test [8] is 60% (active); in [9], 38% (active). In addition, in [10], the red/green cell ratio (normalised) is 0.84 (inactive). The normalised cell number in test [10] (setting [17]) was 0.93; in test [10] (setting [18]), 0.78. Further, the fold change in [12] (stronger effect = lower value) is 0.885 (inactive) and 0.762 (inactive); in test [12] (setting [19]) it was 1.16 and 2.24. Further, the cell count in test [12] (setting [20]) was 8220 and 7990; in test [12] (setting [21]) it was 9300 and 10500. For the same compound, the z-score was -0.376 (inactive) and 0.48 (inactive) in test [13] (setting [22]); -0.33 and 0.378 in [13] (setting [23]); -0.355 (inactive) in [16]. For the same compound, the remaining NAD in test [14] was 10 nM (inactive).

As for `CC(C)c1cccc(C(C)C)c1O`, the nuclear beta-catenin stimulation in [2] (at 10 µM) was 1.6% (inactive); in test [2] (stimulation, at 2 µM), 2.2%. Besides, the insulin secretion stimulation in [3] was 0.6% (inactive). For the same compound, the viability decrease in [4] is 83.9% (active). Further, in test [5], the tube area decrease was 31% (inactive). Also, the GLP1 secretion stimulation in test [6] is -1.8% (inactive). In addition, the inhibition of viability in test [7] is 88.2% (active). In addition, the viability decrease (inhibition) in [8] was 102% (active); in [9], 100% (active). Moreover, the red/green cell ratio (normalised) in [10] is 1.01 (inactive). Also, the normalised cell number in test [10] (setting [17]) and in [10] (setting [18]) was 1.17 each time. In addition, the activity remaining in test [11] was 114% (inactive). Moreover, the z-score is 0.836 (inactive) and -0.252 (inactive) in test [13] (setting [22]); -0.371 and -1.34 in [13] (setting [23]); 0.08 (inactive) and -0.35 (inactive) and 0.505 (inactive) in test [16]. The remaining NAD in test [14] was 10 nM (inactive). In addition, the luciferase signal in [15] is 40 AU (inactive).

Consider `C#CCN(C)[C@H](C)Cc1ccccc1`, for which the nuclear beta-catenin stimulation was -2% (inactive) in test [2] (at 10 µM) and 0.7% in test [2] (stimulation, at 2 µM). Besides, the insulin secretion stimulation in [3] was 1.2% (inactive). For the same compound, the viability decrease in test [4] is 1.9% (inactive). Further, the tube area decrease in test [5] was -3.8% (inactive). Besides, the GLP1 secretion stimulation in [6] was 1.9% (inactive). Also, the inhibition of viability in [7] is 6.37% (inactive). Further, the results for the viability decrease (inhibition) in [8] and in test [9] were 10.9% (inactive) and 8.8% (inactive), respectively. The z-score was -1.17 (inactive) and -0.00892 (inactive) in [13] (setting [22]); -0.0749 and -0.112 in test [13] (setting [23]); 1.24 (inactive) and 0.63 (inactive) in [16]. Besides, in test [14], the remaining NAD is 10 nM (inactive).

As to `COc1cccc([C@@]2(O)CCCC[C@@H]2CN(C)C)c1`, the nuclear beta-catenin stimulation in [2] (at 10 µM) was 4.3% (inactive); in [2] (stimulation, at 2 µM), 1.4%. Besides, the insulin secretion stimulation in [3] is 9.4% (inactive). In addition, in [4], the viability decrease is 34.1% (inactive). Further, in [5], the tube area decrease is -7.2% (inactive). Also, the GLP1 secretion stimulation in test [6] is 4.9% (inactive). Further, the inhibition of viability in test [7] is 30.7% (inactive). Besides, the viability decrease (inhibition) was 75.1% (active) in [8] and 20.8% (inactive) in test [9]. Also, the fold change in test [12] (stronger effect = lower value) was 0.937 (inactive); in test [12] (setting [19]), 0.969. Besides, the results for the cell count in test [12] (setting [20]) and in test [12] (setting [21]) were 10100 and 10700, respectively. In addition, the z-score in [13] (setting [22]) was 0.879 (inactive) and 0.255 (inactive); in [13] (setting [23]) it was 0.166 and -0.539; in test [16], 0.845 (inactive). The remaining NAD in test [14] was 10 nM (inactive). Also, the luciferase signal in test [15] is 40 AU (inactive).

As a reminder, the viability is the share of living cells, or the viability signal relative to a control.
